{"source": "PubChem BioAssay (Tox21)", "note": "“And” between values parts separate entries of the source, which are not always exact repeats. Equal values may be shown once. Inconclusive results are not listed. Entries that show only a call come without a potency. The source made the active and inactive calls. Calls follow the shape of the dose curve; as a rule, active = well fitted curve in the direction sought with a large enough effect in the repeat runs; inconclusive = weak or mixed curves; inactive = no such curve, though single readings can be large; an effect the other way counts as inactive or inconclusive. Potency is read from the fitted curve at half-maximal effect."}
{"test": "Human pregnane X receptor (PXR) small molecule agonists, qHTS cell viability counter screen (AID 1346977); also: nearly all actives have a fitted effect of over 50% in size", "details": "PXR-Luc HepG2 viability, CellTiter-Fluor, 24 h; series mostly up to 92.4 µM", "summary_of_the_method": "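Measures live-cell protease fluorescence (CellTiter-Fluor) in PXR-Luc HepG2 cells treated 24hr with compounds at 37C. Cells had 5hr to attach before pin transfer of DMSO solutions.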"}
{"smiles": "O=C1OC(OC(=O)c2cccnc2Nc2cccc(C(F)(F)F)c2)c2ccccc21", "note": "(stereo not given)", "Potency": "inactive"}
{"smiles": "CCCCCCOc1cc(C)c(O)c(C)c1C", "Potency": "61.9 µM (active)"}
{"smiles": "Brc1ccccc1-c1ccccc1", "Potency": "inactive"}
{"smiles": "O[C@@H](c1cc(C(F)(F)F)nc2c(C(F)(F)F)cccc12)[C@H]1CCCCN1", "Potency": "26.6 µM (active)"}
{"smiles": "CN1CCN(C2Cc3ccccc3Sc3ccc(Cl)cc32)CC1", "note": "(stereo not given)", "Potency": "26.6 µM (active)"}
{"smiles": "N#CSCSc1nc2ccccc2s1", "Potency": "19.3 µM (active)"}
{"smiles": "CCC1(c2cnc[nH]2)Cc2ccccc2C1", "Potency": "inactive"}
{"smiles": "CN1[C@@H]2CC[C@H]1CC(OC(=O)C(CO)c1ccccc1)C2", "note": "(stereo not given in full)", "Potency": "inactive"}
{"smiles": "CCCCCCCC/C=C\\CCCCCCCC(=O)N(C)CC(=O)O", "Potency": "inactive"}
{"smiles": "Cc1c(-c2ccc(O)cc2)n(Cc2ccc(OCCN3CCCCCC3)cc2)c2ccc(O)cc12", "Potency": "23.7 µM (active)"}
{"smiles": "O=C1c2c(O)ccc(O)c2C(=O)c2c(NCCNCCO)ccc(NCCNCCO)c21", "Potency": "4.22 µM (active)"}
{"smiles": "CCCCCCCCCCCC(=O)N(CC)CC", "Potency": "inactive"}
{"smiles": "O=C(c1ccccc1)c1cc(Cl)ccc1O", "Potency": "inactive"}
{"smiles": "C[C@@]12C(=O)OC(=O)[C@]1(C)C1CCC2O1", "Potency": "0.266 µM (active)"}
{"smiles": "CCCCCCCC/C=C\\CCCCCCCC(=O)NCc1ccc(O)c(OC)c1", "Potency": "inactive"}
{"smiles": "CC(C)c1cccc(C(C)C)c1N1C(=O)c2ccc(O)cc2C1=O", "Potency": "inactive"}
{"smiles": "Clc1ccccc1CN1CCc2sccc2C1", "Potency": "inactive"}
{"smiles": "CCO[Si](CCCSSSSCCC[Si](OCC)(OCC)OCC)(OCC)OCC", "Potency": "inactive"}
{"smiles": "CC(CN(C)C)CN1c2ccccc2CCc2ccccc21", "note": "(stereo not given)", "Potency": "26.6 µM (active)"}
{"smiles": "CCCCCCCCCCOCC(O)CN", "note": "(stereo not given)", "Potency": "26.6 µM (active)"}
{"smiles": "CC(=O)Oc1ccc(C2(c3ccc(OC(C)=O)cc3)C(=O)Nc3ccccc32)cc1", "Potency": "inactive"}
{"smiles": "CCN(CC)c1ccc(N)cc1", "Potency": "15.8 µM (active)"}
{"smiles": "CCN(CC)CCNc1ccc(CO)c2sc3ccccc3c(=O)c12", "Potency": "7.5 µM (active)"}
{"smiles": "CCCCN(CCCC)CCC(O)c1cc2c(Cl)cc(Cl)cc2c2cc(C(F)(F)F)ccc12", "note": "(stereo not given)", "Potency": "26.6 µM (active)"}
{"smiles": "CC(=O)Nc1ccc(O)cc1", "Potency": "inactive"}
{"smiles": "CCCCCCCCCCCCCCNCCO", "Potency": "inactive"}
{"smiles": "C[C@]12CC[C@H]3C(=CCc4cc(O)ccc43)[C@@H]1CCC2=O", "Potency": "inactive"}
{"smiles": "O=Nc1ccc(NO)cc1", "Potency": "inactive"}
{"test": "Caspase-3/7 induction in HepG2 cells by small molecules, qHTS assay (AID 1346978); also: nearly all actives have a fitted effect of over 15% in size", "details": "HepG2 caspase-3/7 activation, Caspase-Glo luminescence, 17 h; series mostly up to 92.4 µM", "summary_of_the_method": "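Wild-type HepG2 cells, 2,000/well, settled 5 hr at 37 C and 5% CO2, then compound-treated for 17 hr; caspase-3/7 activity read by luminescent Caspase-Glo 3/7 after 30 min at room temperature.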"}
{"smiles": "Oc1c(Br)cc(Br)c2cccnc12", "Potency": "inactive"}
{"smiles": "O=C1OC(OC(=O)c2cccnc2Nc2cccc(C(F)(F)F)c2)c2ccccc21", "note": "(stereo not given)", "Potency": "inactive"}
{"smiles": "CCCCCCOc1cc(C)c(O)c(C)c1C", "Potency": "49.2 µM (active)"}
{"smiles": "O[C@@H](c1cc(C(F)(F)F)nc2c(C(F)(F)F)cccc12)[C@H]1CCCCN1", "Potency": "26.6 µM (active)"}
{"smiles": "CCC1(c2cnc[nH]2)Cc2ccccc2C1", "Potency": "inactive"}
{"smiles": "CN1[C@@H]2CC[C@H]1CC(OC(=O)C(CO)c1ccccc1)C2", "note": "(stereo not given in full)", "Potency": "inactive"}
{"smiles": "CCCCCCCC/C=C\\CCCCCCCC(=O)N(C)CC(=O)O", "Potency": "inactive"}
{"smiles": "Nc1ccc2cc3ccc(N)cc3nc2c1", "Potency": "30.6 µM (active) and 29.8 µM (active)"}
{"smiles": "O=C1c2c(O)ccc(O)c2C(=O)c2c(NCCNCCO)ccc(NCCNCCO)c21", "Potency": "4.22 µM (active)"}
{"smiles": "CCCCCCCCCCCC(=O)N(CC)CC", "Potency": "inactive"}
{"smiles": "C[n+]1c2cc(N)ccc2cc2ccc(N)cc21", "note": "(tested in a mixture with another compound)", "Potency": "9.44 µM (active)"}
{"smiles": "O=C(c1ccccc1)c1cc(Cl)ccc1O", "Potency": "inactive"}
{"smiles": "COc1ccc2sc(C(=O)Nc3nnn[nH]3)c(OC(C)C)c2c1", "Potency": "inactive"}
{"smiles": "CCCCCCOc1ccc(O)cc1", "Potency": "inactive"}
{"smiles": "CCCCCCCC/C=C\\CCCCCCCC(=O)NCc1ccc(O)c(OC)c1", "Potency": "inactive"}
{"smiles": "Clc1ccccc1CN1CCc2sccc2C1", "Potency": "inactive"}
{"smiles": "CCO[Si](CCCSSSSCCC[Si](OCC)(OCC)OCC)(OCC)OCC", "Potency": "inactive"}
{"smiles": "CC(CN(C)C)CN1c2ccccc2CCc2ccccc21", "note": "(stereo not given)", "Potency": "inactive"}
{"smiles": "CCCCCCCCCCOCC(O)CN", "note": "(stereo not given)", "Potency": "29.8 µM (active)"}
{"smiles": "CC(=O)Oc1ccc(C2(c3ccc(OC(C)=O)cc3)C(=O)Nc3ccccc32)cc1", "Potency": "inactive"}
{"smiles": "CCN(CC)c1ccc(N)cc1", "Potency": "inactive"}
{"smiles": "CCN(CC)CCNc1ccc(CO)c2sc3ccccc3c(=O)c12", "Potency": "13.3 µM (active)"}
{"smiles": "CCCCN(CCCC)CCC(O)c1cc2c(Cl)cc(Cl)cc2c2cc(C(F)(F)F)ccc12", "note": "(stereo not given)", "Potency": "inactive"}
{"smiles": "CC(=O)Nc1ccc(O)cc1", "Potency": "inactive"}
{"smiles": "CCCCCCCCCCCCCCNCCO", "Potency": "inactive"}
{"smiles": "CC(O)C#CC(C)O", "note": "(stereo not given)", "Potency": "inactive"}
{"smiles": "O=Nc1ccc(NO)cc1", "Potency": "inactive"}
